# Data from PubChem BioAssay AID720553 (National Center for Advancing Translational Sciences (NCATS), 2013).
# Hit rate of the full screen: of about 340,000 compounds, about 3,300 (0.97%) were called active. This is one part of a sample in which actives are shown more often than they occur.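 Rule for the calls: active = maximum activity change below -70%; inconclusive = maximum activity change from -70% to -50%; inactive = maximum activity change above -50%.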
# Tested on: Potassium voltage-gated channel subfamily H member 2, brain isoform KCNH2 3.1 (human)
# Experiment: qHTS for Inhibitors of KCHN2 3.1: Mutant qHTS
# Settings: U2OS KCNH2 3.1, thallium flux FluxOr; stronger effect = lower value
# Method in brief: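 Normalized rate constant (relative to positive and negative DMSO controls) derived from a 2 min kinetic fluorescence read after stimulation; U2OS cells expressing the 3.1 isoform via virus at 1.77 x 10^8 /mL.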
# % is set by controls: 0 for no effect and ±100 for the full control effect.
row,SMILES,activity change
1,O=C(C[C@H]1C[C@@H]2c3cc(NC(=O)C4CCC4)ccc3O[C@@H]2[C@H](CO)O1)NC1CCCCC1,-25.5% (inactive)
2,Cc1nnc(SC(C)C(=O)c2c[nH]c3ccccc23)n1C1CC1 (stereo not drawn),-8.46% (inactive)
3,CCOc1ccc(NC(=O)CN2CCN(CC(=O)Nc3ccc(OC)cc3)CC2)cc1,-89.9% (active)
4,c1ccc(Cn2nnc3c(NCC4CC4)ncnc32)cc1,-1.53% (inactive)
5,COc1cc(NC(=O)c2[nH]cnc2C(N)=O)cc(C(=O)Nc2cccc(C(F)(F)F)c2)c1,-24.6% (inactive)
6,CSc1ncc(C(=O)NCCCc2ccccc2)c(C)n1,17.9% (inactive)
7,CCOC(=O)c1c(S(=O)(=O)Nc2cccc(Cl)c2)c(C)n(C)c1C,-89.7% (active)
8,Cc1ccc2c(c1)N(S(=O)(=O)c1cc(-c3cc(C)no3)ccc1C)CCO2,-82.2% (active)
9,O=C(c1cc2cc(F)ccc2[nH]1)N1CCN(c2ccc(F)cc2)CC1,-39.9% (inactive)
10,CN(C)CCNC(=O)/C(=C/c1cccc([N+](=O)[O-])c1)NC(=O)c1ccccc1,-83.8% (active)
11,Cc1cccc(N2CCC(NCc3c(C(=O)N4CCCCC4)nc4c(C)cccn34)CC2)c1,-70.6% (active)
12,CCOC(=O)CSc1nc2c(c(=O)n(Cc3ccccc3Cl)c(=O)n2C)n1C,-10.8% (inactive)
13,COc1ccc(S(=O)(=O)N(C)C)cc1NC(=O)COC(=O)c1n[nH]c2ccccc12,9.12% (inactive)
14,COc1ccc(-c2[nH]nc3c2C(c2ccncc2)C(C#N)=C(N)O3)cc1 (stereo not drawn),4.99% (inactive)
15,CC(C)N(Cc1ccccc1)C(=S)Nc1ccc(OC(F)F)cc1,-14.2% (inactive)
16,CC(C)N(Cc1nc(-c2ccc3c(c2)OCO3)no1)CC1CCC(=O)N1 (stereo not drawn),-93.2% (active)
17,COCCCn1c(C(=O)NC2CCCCC2)cc2c(=O)n3cccc(C)c3nc21,5.72% (inactive)
18,COc1ccc(-n2cc(CNC3CCOCC3)c(-c3cccc(F)c3)n2)cc1,-75% (active)
19,CC1(C2CC2)NC(=O)N(CC(=O)N2CCN(c3ccccc3F)CC2)C1=O (stereo not drawn),3.05% (inactive)
20,Cn1c(=O)c(=O)n(C)c2cc(S(=O)(=O)CCC(=O)N3CCCCC3)ccc21,-86.6% (active)
21,C=CCn1c(SCC(=O)NC23CC4CC(CC(C4)C2)C3)nc(O)cc1=O,30.9% (inactive)

row,SMILES,activity change
1,CCc1cc(C(=O)N(CC)CC(=O)Nc2c(F)cccc2F)sc1C,6.15% (inactive)
2,COc1ccc(S(=O)(=O)N2CCC(C(=O)NCCC(=O)NCCc3cccc(F)c3)CC2)cc1,-0.519% (inactive)
3,CC(=O)c1ccc(NC(=S)N(Cc2ccccc2)C(C)C2CC2)cc1 (stereo not drawn),-99.2% (active)
4,CCCn1c(N)c(C(=O)CSc2nnc(Cc3cccs3)n2C2CC2)c(=O)[nH]c1=O,7.67% (inactive)
5,CC(C)C(=O)Nc1cccc(NC(=O)c2ccc([N+](=O)[O-])cc2Cl)c1,18.7% (inactive)
6,COc1cccc(N2CC(NS(=O)(=O)c3cccs3)CC2=O)c1 (stereo not drawn),-5.41% (inactive)
7,Cc1cccc2sc(N(CCCN(C)C)C(=O)CCS(=O)(=O)c3ccccc3)nc12,-7.9% (inactive)
8,Cc1ccc(-c2ccc(CN3C(C(C)C)C(=O)N(Cc4cn(CCC5OCCCO5)nn4)CCS3(=O)=O)cc2)cc1 (stereo not drawn),-5.44% (inactive)
9,COc1ccc(C(=O)NCC2CCCO2)cc1S(=O)(=O)NCc1ccc(Cl)cc1 (stereo not drawn),-6.01% (inactive)
10,O=C(NC1CCN(Cc2ccccc2)CC1)c1cc(Br)c(Br)[nH]1,0.925% (inactive)
11,Cc1ccc(C(CNC(=O)Nc2cccc(C)c2)N2CCN(C)CC2)cc1 (stereo not drawn),3.75% (inactive)
12,C#CCN(C[C@@H]1[C@@H](OC(=O)NC2CC2)[C@@H](OC(=O)NC2CC2)Cn2c(=O)ccc(=O)n21)S(=O)(=O)c1ccc(C)cc1,0.102% (inactive)
13,CCOC(=O)C1CCN(C(=O)c2ccc3c(=O)n4nc(Nc5ccccc5CC)sc4nc3c2)CC1,-6.19% (inactive)
14,Cc1ccc(C(=O)NNC(=O)c2cc3cc4ccccc4nc3s2)cc1,-14.6% (inactive)
15,Cc1cc2c(cc1C)N(Cc1ccccc1)C1=NCCCN12,-15.2% (inactive)
16,CC1(C)CN(Cc2cccnc2)C(=O)[C@H]1CC(=O)Nc1ccc(Br)cc1,-12% (inactive)
17,CC(Sc1ccc(S(=O)(=O)N2CCN(C)CC2)cn1)C(=O)NC1CCCC(C)C1C (stereo not drawn),-1.67% (inactive)
18,COc1ccc(C(CCNCc2ccccc2F)c2ccc(F)cc2)cc1 (stereo not drawn),-100% (active)
19,O=C1[C@H]2[C@@H](c3ccc(Cl)cc3)N3C(=O)N(c4cccc(F)c4)C(=O)[C@@]3(Cc3ccccc3)[C@H]2C(=O)N1C1CCCCC1,-11.3% (inactive)
20,CC1=C(C(=O)N(C)C)CC(CC(=O)NCCc2ccccn2)C(=O)N1CCC1=CCCCC1 (stereo not drawn),6.34% (inactive)
21,Cc1ccc(S(=O)(=O)N2C[C@H]3n4c(=O)ccc(=O)n4C[C@H](OC(=O)NC4CCCC4)[C@@]3(O)C2)cc1,-5.45% (inactive)

row,SMILES,activity change
1,O=C(C1CCCO1)N1CCN(C(=O)C23CC4CC(CC(C4)C2)C3)CC1 (stereo not drawn),3.39% (inactive)
2,CCN(CC(=O)Nc1ccc(NC(C)=O)cc1)C(=O)C1CC(=O)N(c2ccc3c(c2)OCCO3)C1 (stereo not drawn),0.735% (inactive)
3,CCCCNC(=O)CSc1nc2n[nH]c(C)c2c(=N)n1-c1cccc(Cl)c1C,-75.1% (active)
4,C[C@@H]1CN([C@@H](C)CO)C(=O)CCCn2cc(nn2)CO[C@H]1CN(C)S(=O)(=O)c1ccc(-n2cccn2)cc1,7.17% (inactive)
5,CC1CN(C(=S)Nc2cccc(F)c2)CC(C)O1 (stereo not drawn),6.1% (inactive)
6,CCn1ccnc1CN(C)Cc1nc(-c2ccc3c(c2)OCO3)no1,-1.19% (inactive)
7,Cn1c(CNC(=O)c2ccccc2F)nnc1SCc1ccc(F)cc1,18.4% (inactive)
8,CCn1c(CN2C(=O)CSc3ccccc32)n[nH]c1=S,-86.9% (active)
9,COc1ccccc1C(=O)Nc1ccnn1C1CCN(Cc2cnn(C)c2)CC1,-32.4% (inactive)
10,CN(C)C(CNC(=O)c1cccc(S(=O)(=O)N2CCc3ccccc3C2)c1)c1ccccc1 (stereo not drawn),-1.69% (inactive)
11,CC1(c2cccc(Br)c2)NC(=O)N(CC(=O)NCCC2=CCCCC2)C1=O (stereo not drawn),-2.93% (inactive)
12,CC(OC(=O)c1ccc(NC(=O)CC#N)cc1)C(=O)Nc1ccc(S(=O)(=O)N2CCCC2)cc1 (stereo not drawn),8.99% (inactive)
13,O=C(Nc1ccc(C(=O)O)cc1)/C(=C/c1ccc([N+](=O)[O-])cc1)NC(=O)c1ccccc1,0.484% (inactive)
14,CCC1NC(=O)c2cccnc2-n2c1nc1ccc(C)cc1c2=O (stereo not drawn),-12% (inactive)
15,C#CCOCCOCCOCCNc1nc(N2CCN(C(=O)[C@H](CCC(=O)O)n3cc(C(N)CO)nn3)CC2)nc(N2CCN(C(=O)[C@H](Cc3ccc(O)cc3)n3cc(C(N)[C@H](C)CC)nn3)CC2)n1 (stereo partly drawn),-12.3% (inactive)
16,O=C(O)C1CCCN1c1nc(Cl)ccc1[N+](=O)[O-] (stereo not drawn),-2.11% (inactive)
17,C#CCOCCOCCOCCNc1nc(N2CCN(C(=O)[C@H](Cc3ccc(O)cc3)n3cc(C(N)CC(C)C)nn3)CC2)nc(N2CCN(C(=O)[C@H](CCC(=O)O)n3cc(C(N)[C@H](C)CC)nn3)CC2)n1 (stereo partly drawn),-84.4% (active)
18,O=NN(CCCl)C(=O)NCCc1cccc[n+]1[O-],-3.54% (inactive)
19,COc1cccc(OCC(=O)NCCS(=O)(=O)N2CCN(c3ccccc3)CC2)c1,-1.4% (inactive)
20,COc1ccc(NC(=O)CN(C)C(=O)c2cc(C)oc2C)cc1,-19.2% (inactive)
21,CC1CCN(CC(O)COc2ccc(C(=O)c3ccccc3)cc2)CC1 (stereo not drawn),-6.71% (inactive)

row,SMILES,activity change
1,CC1=C(C(=O)N2CCOCC2)CC(CC(=O)NCc2ccco2)C(=O)N1Cc1ccc(F)cc1 (stereo not drawn),-24.5% (inactive)
2,Cc1cc(=O)oc2cc(NC(=O)C3CC(=O)N(Cc4ccccc4)C3)ccc12 (stereo not drawn),-71% (active)
3,C[C@@H]1CN([C@H](C)CO)C(=O)c2cc(Br)cnc2O[C@@H]1CN(C)Cc1cncnc1,6.02% (inactive)
4,O=C(C[C@H]1C[C@H]2c3cc(NS(=O)(=O)c4ccc(F)cc4)ccc3O[C@H]2[C@H](CO)O1)NCc1cc(F)ccc1F,-4.51% (inactive)
5,CC(=O)Nc1c(-c2ccc(C)cc2)nc2ccc(Cl)cn12,2.86% (inactive)
6,COC(=O)c1ccc(Cc2ccccc2)o1,10.6% (inactive)
7,COc1ccc([C@H]2N[C@]3(CCCN(Cc4ccco4)C3=O)[C@H]3C(=O)N(C)C(=O)[C@@H]23)cc1,-5.99% (inactive)
8,O=C(N=C1SC2CS(=O)(=O)CC2N1Cc1ccccc1)c1ccccc1 (stereo not drawn),-10.6% (inactive)
9,CCOc1ccc(N(C)Cc2cc(=O)oc3ccc(OC)cc23)cc1,-0.899% (inactive)
10,COc1cc(C(=O)N2CCN(C/C=C/c3ccccc3)CC2)cc(OC)c1C,-2.35% (inactive)
11,CNC(=O)NC(=O)C(C)N1CCN(C/C=C/c2ccccc2)CC1 (stereo not drawn),-32.3% (inactive)
12,COc1ccc(CN2CCNC(=O)C2CC(=O)NCc2cn[nH]c2-c2ccccc2)c(F)c1 (stereo not drawn),-3.5% (inactive)
13,Cc1[nH]c2ccccc2c1CCN(Cc1cccs1)C(=S)NC(C)(C)C,-70.5% (active)
14,O=C(COc1ccc([N+](=O)[O-])cc1Cl)Nc1ccc2[nH]c(=O)[nH]c2c1,-113% (active)
15,N#Cc1ccc(OCC(=O)Nc2nc(-c3ccccn3)cs2)cc1,6.83% (inactive)
16,CCOC(=O)C(C(=O)c1ccccc1)C(c1ccccc1)c1nccc2ccccc12 (stereo not drawn),-15.2% (inactive)
17,Cc1ccc(CN(C)Cc2cc(=O)oc3cc(C)c(Cl)cc23)cc1,-12.5% (inactive)
18,CC1CCCC(NC(=O)COC(=O)c2ccccc2C(=O)N(C)C2CCCCC2)C1C (stereo not drawn),7.73% (inactive)
19,Cc1cc(C)c2c(=O)n3c(nc2c1)C(CC(C)C)NC(=O)c1cc2ccccc2cc1-3 (stereo not drawn),-30.6% (inactive)
20,CCCCC(=O)Nc1ccc(C(=O)Nc2cc(C(F)(F)F)ccc2Cl)cc1,-83.7% (active)
